tested on: T1, PFTK1; conditions: concentration: 1 μM, replicates: in singlicate; n = 1
T1 construct: gene CDK14
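Further: KINOMEscan kinase panel screen.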

Row | SMILES | %Inh
1 | FC(F)(F)c1ccc(/C=C/c2cncnc2Nc2ccc3[nH]c(Cc4ccccc4)nc3c2)cc1 [GW709199] | 15%
2 | O=C(Nc1cccc(-c2nn3ccccc3c2-c2ccnc(Nc3cccc(F)c3)n2)c1)c1c(F)ccc(F)c1Cl [GSK357952] | 2%
3 | O=C(Nc1ccccc1F)NC1CCN(c2ccnc(Nc3ccc(F)cc3)n2)CC1 [GSK1379800] | 15%
4 | Cc1occc1-c1ncc(OC[C@@H](N)Cc2c[nH]c3ccccc23)cc1-c1ccc2[nH]nc(C)c2c1.O=C(O)C(F)(F)F [GSK682037] | 14%
5 | C[C@@H]1CC[C@@H](C(=O)Nc2ccccc2)CN1c1cc(-c2ccc3c(N)n[nH]c3c2)nc(N)n1 [GSK2286062] | 29%
6 | Cl.NC(=O)c1cccc(Nc2nccc(Nc3ccc(Oc4c(Cl)cccc4Cl)c(Cl)c3)n2)c1 [GW659009] | 0%
7 | Cc1ccc(C(=O)Nc2ccc(Nc3ccnc4cc(-c5nccs5)ccc34)cc2O)cc1.Cl [GW494702] | 0%
8 | CNC(=O)c1ccccc1Nc1nc(Nc2ccc(N3CCOCC3)cc2)ncc1Cl.Cl [GSK1576028] | 17%
9 | COc1cc(Nc2nccc(-c3c(-c4cccc(NC(=O)c5c(F)cccc5F)c4)nn4ccccc34)n2)cc(OC)c1OC [GSK323521] | 3%
10 | Nc1ncnc2c1nc(-c1ccccc1)n2-c1ccccc1 [SKF-97293] | 25%
11 | Fc1ccc(-c2ncn(C3CCNCC3)c2-c2ccnc(Oc3ccc(-c4ccccc4)cc3)n2)cc1 [SB-245391] | 9%
12 | Cl.Cl.NCC(NCc1ccc(-c2ccnc3[nH]ccc23)s1)c1ccccc1 (stereo not shown) [GSK1321565] | 1%
13 | CC(=O)N1CCN(c2ccc(Nc3nccc(-c4sc(C(C)C)nc4-c4cccc(NS(=O)(=O)c5cccc(Cl)c5)c4)n3)cn2)CC1 [GSK1660437] | 57%
14 | COc1ccc(Nc2nccc(N3CCC(NC(=O)Nc4cccc(OC)c4)C3)n2)cc1 (stereo not shown) [GSK1379742] | 2%
15 | Cl.Cl.NCC(NC(=O)c1cc(-c2ccccc2)c(-c2ccnc3[nH]ccc23)s1)c1ccccc1 (stereo not shown) [GSK1321561] | 17%
16 | O=C(Nc1n[nH]c2cc(-c3ccoc3)ccc12)C1CC1 [SB-738481] | 29%
17 | Cl.c1ccc(-c2ccc3c(Nc4ccc5[nH]ccc5c4)ccnc3c2)nc1 [GW440138] | 14%
18 | COc1cc(Nc2nccc(-c3c(-c4cccc(NC(=O)c5c(F)cccc5F)c4)nn4ncccc34)n2)cc(OC)c1OC [GSK327238] | 5%
19 | CCCCc1nn2ncccc2c1-c1ccnc(Nc2ccc(N3CCN(C)CC3)cc2)n1 [GW684941] | 0%

Row | SMILES | %Inh
20 | Nc1ncc(-c2ccc3nccc(-c4ccncc4)c3c2)cc1S(=O)(=O)N1CCOCC1 [GSK1627798] | 31%
21 | Cc1ccc(S(=O)(=O)Nc2ccc(Nc3nccc(Nc4cccc5[nH]ncc45)n3)cc2)cc1 [GSK581271] | 10%
22 | COc1ccc(Nc2nccc(NCCNC(=O)c3cc4ccccc4s3)n2)cc1 [GSK1379896] | 18%
23 | NCCCC(NC(=O)c1cc(Br)c(-c2ccnc3[nH]ccc23)s1)c1ccccc1.O=C(O)C(F)(F)F.O=C(O)C(F)(F)F (stereo not shown) [GSK1287544] | 0%
24 | CC(C)c1nc(-c2cccc(NS(=O)(=O)c3c(F)cccc3F)c2F)c(-c2ccnc(Nc3ccc(N4CCOCC4)nc3)n2)s1 [GSK2008607] | 98.7%
25 | O=C(NC1CCN(c2ccnc(Nc3ccc(F)cc3)n2)C1)c1cc2ccccc2s1 (stereo not shown) [GSK1379716] | 13%
26 | Nc1ncc(-c2cccnc2)c2scc(-c3ccc4c(c3)CCN4C(=O)Cc3ccccc3)c12 [GSK683281] | 20%
27 | CC(C)(C)c1ccc2nccc(Nc3cccc(O)c3)c2c1 [GW856795] | 0%
28 | COc1cccc(C2=C(Nc3ccc(Cl)c(C(=O)O)c3)C(=O)NC2=O)c1 [SB-390769] | 26%
29 | Cc1ccc(F)c(C(=O)Nc2cccc(-c3nn4ccccc4c3-c3ccnc(Nc4cccc(F)c4)n3)c2)c1F [GSK361061] | 11%
30 | O=C(Nc1n[nH]c2nc(-c3ccc(O)cc3)ccc12)C1CC1 [SB-710363] | 14%
31 | c1ccc(-c2n[nH]cc2Nc2ccnc3ccccc23)nc1 [GW694077] | 18%
32 | CCn1c(-c2nonc2N)nc2c(C#CC(C)(C)O)ncc(OCCCCN)c21.O=C(O)C(F)(F)F.O=C(O)C(F)(F)F [GSK507274] | 32%
33 | O=C(Nc1cccc(-c2nn3ccccc3c2-c2ccnc(Nc3cccc(C(F)(F)F)c3)n2)c1)c1c(F)cccc1F [GSK292658] | 8%
34 | Nc1n[nH]c2cnc(-c3ccccc3)cc12 [SB-642124] | 19%
35 | CN(c1ccc(NC(=O)Nc2cc(C(F)(F)F)ccc2F)cc1)c1ccnc(Nc2ccc(S(N)(=O)=O)cc2)n1 [GW809893] | 97%
36 | Clc1ccc(-c2nn3ncccc3c2-c2ccnc(Nc3ccc4c(c3)OCCO4)n2)cc1 [GW829116] | 0%
37 | Cn1cc(-c2[nH]c3cc(NC(=O)[C@H](N)C4CCCCC4)cc4c3c2C=NNC4=O)cn1 | 5%
